From PubChem
Sampled rows, rich in hits. Any-hit rate of the full collection: about 2.3%.
LGR2 inh: inhibitors of bursicon-induced Drosophila LGR2 receptor cAMP signaling; inhibition, % at 9.99 µM; hit rate 0.35% among 380,000; HEK293 LGR2, CRE-luciferase, bursicon-stimulated, 4 h;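 active = drop in luminescence signal, shown as inhibition above about 50% in the replicate tests, limit read from the data, passing the limit was not always enough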;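 also: agonist challenge used bursicon conditioned medium at about half maximal strength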
SENP8 block-1: blocks human SENP8 cleavage of Nedd8 substrate; Q96LD8; recombinant SENP8, Nedd8 substrate fluorescence; inhibition, % at 20 µM; hit rate 0.64% among 360,000; in the data active = inhibition mostly above about 40%, no sharp cut-off; inactive = mostly below about 27%
Target sequence (Q96LD8 whole entry, looked up): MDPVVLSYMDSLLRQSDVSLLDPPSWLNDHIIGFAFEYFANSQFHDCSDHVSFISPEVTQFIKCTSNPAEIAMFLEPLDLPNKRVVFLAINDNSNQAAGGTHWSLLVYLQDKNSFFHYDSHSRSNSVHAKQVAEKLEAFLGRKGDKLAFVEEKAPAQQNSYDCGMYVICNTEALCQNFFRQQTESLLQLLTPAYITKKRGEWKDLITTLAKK
SENP8 block-2: inhibitors of human SENP8 protease; AID 2540; purified SENP8, Z-RLRGG-aminoluciferin cleavage, luminescence; Q96LD8; inhibition, % at 10 µM; hit rate 1.2% among 330,000; in the data active = inhibition above about 50%
SENP6 block: inhibitors of human SENP6 protease; Recombinant SENP6 catalytic domain, aminoluciferin luminescence; inhibition, % at 10 µM; hit rate 1.8% among 330,000; AID 2599; Q9GZR1;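 active = inhibition above about 50% at the single tested dose, limit read from the data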;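 also: plate controls were DMSO wells with enzyme for no effect and DMSO wells lacking enzyme for full effect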
HSP90 inh: HSP90 refolding inhibition in rabbit reticulocyte lysate; luciferase refolding luminescence, 3 h; hit rate 0.91% among 290,000; inhibition, % at 5.6 µM;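 active = inhibition above the screen-wide mean plus 3 SD, computed separately per campaign, cut at about 16% in these data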;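 also: 0% = DMSO wells and 100% = 60 µM geldanamycin wells; inhibitors lower the luminescence because luciferase stays unfolded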
SENP7 inh: blocks the human protease SENP7; Q9BQF6; recombinant SENP7, Z-RLRGG-aminoluciferin luminescence, 40 min; inhibition, % at 5 µM; hit rate 1.5% among 330,000; AID 434973;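 active = inhibition above about 50% at the single test dose, limit read from the data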;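 also: plate controls were DMSO with enzyme for no effect and no enzyme buffer wells for full effect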
* = called active by the depositor; i = inactive; nt = no result given.

SMILES	LGR2 inh	SENP8 block-1	SENP8 block-2	SENP6 block	HSP90 inh	SENP7 inh
COc1ccc(-c2ccc3n(c2=O)C[C@H]2[C@H](CO)[C@@H](C(=O)N4CCOCC4)[C@@H]3N2C)cc1	9	nt	nt	nt	nt	nt
CNc1nc(-c2ccccn2)nnc1-c1ccccc1	nt	29	1	-15	1	3
COc1ccccc1CNC(=O)C[C@H]1C[C@H]2c3cc(NS(=O)(=O)c4ccc(F)cc4)ccc3O[C@H]2[C@H](CO)O1	-8	nt	nt	nt	nt	nt
CNC(=O)C[C@H]1CC[C@@H]2[C@H](COc3ccc(NC(=O)Nc4cccc(Cl)c4)cc3C(=O)N2C)O1	2	nt	nt	nt	nt	nt
C[C@@H]1CCCCO[C@H](CN(C)S(=O)(=O)c2cn(C)cn2)[C@H](C)CN([C@@H](C)CO)C(=O)c2cc(NS(=O)(=O)c3cccs3)ccc2O1	13	nt	nt	nt	nt	nt
Cc1ccc(C(=O)/C=C/c2ccc3ncccc3c2)cc1	-34	6	-17	-10	-3	-12
Cc1cccc(-c2ccc([C@H]3[C@H](CO)N4C(=O)CN(C(=O)c5cccnc5)C[C@@H]34)cc2)c1	6	nt	nt	nt	nt	nt
O=[N+]([O-])c1ccc(S(=O)Cc2ccccc2)c([N+](=O)[O-])c1 (stereo not drawn)	60*	24	nt	nt	nt	nt
N#CC(C#N)=NNc1ccc2cn[nH]c2c1	82*	23	nt	nt	nt	nt
CC(C)NC(=O)N(C)C[C@H]1OCCCC[C@H](C)Oc2ccc(NC(=O)Nc3ccc(F)cc3)cc2C(=O)N([C@@H](C)CO)C[C@H]1C	14	nt	nt	nt	nt	nt
Clc1ccc(-c2cnc3ccccc3n2)cc1	-51	-4	85*	90*	-8	92*
COc1cc(C)c(C(=O)Oc2cc(C)c(C(=O)O)c(O)c2C)c(O)c1C(=O)O	-2	-70	2	-3	nt	-1
Cc1noc(C)c1NC(=O)Nc1ccc2c(c1)CC(=O)N([C@@H](C)CO)C[C@@H](C)[C@H](CN(C)C(=O)Nc1cccc3ccccc13)O2	-5	nt	nt	nt	nt	nt
O=C1c2cccc(Cl)c2C(=O)c2c1cccc2N1CCCC1	nt	74*	27	29	-1	8
CN(c1ccc(O)cc1)c1nc(-c2cccs2)cs1	-5	25	3	-27	0	-7
O=C(NC1CCCC1)[C@@H]1[C@@H](CO)[C@@H]2Cn3c(ccc(C4=CCCC4)c3=O)[C@H]1N2CC1CC1	10	nt	nt	nt	nt	nt
Cc1ncc(N=Nc2ccccc2Cl)c(-c2ccccc2)n1	nt	22	5	9	1	2
Cc1nnsc1C(=O)NC(=O)Nc1ccc(F)c(Cl)c1	nt	25	78*	82*	-2	18
O=C(c1ccccc1)n1ccc(-c2cnc(-c3ccccc3)s2)n1	nt	i	67*	57*	12	90*
Cc1nn(-c2ccccc2)c(Cl)c1/C=C/C(=O)c1ccccc1	nt	42*	-14	-3	4	4
COc1ccc2c3c(n(C)c2c1)[C@H](CO)N(Cc1ccncc1)CC31CN(C(=O)Cc2ccncc2)C1	-1	nt	nt	nt	nt	nt
CCn1c2c(c3cc(Cl)ccc31)CCCC2=O	13	-178	-11	-4	64*	-14
Cc1cc(/C=N/Nc2ccc([N+](=O)[O-])cn2)c(C)n1-c1ccccc1	nt	35	3	-7	16*	7
CCO[C@@H]1OC(C(=O)NCc2nc3ccccc3[nH]2)=C[C@H](c2cn(C(C)=O)c3ccccc23)[C@H]1CCCO	-4	-20	2	-10	16*	-8
Cc1nc(C)c(-c2csc(Nc3ccc(F)cc3)n2)s1	-66	-14	-2	-1	0	1
SMILES	LGR2 inh	SENP8 block-1	SENP8 block-2	SENP6 block	HSP90 inh	SENP7 inh
COc1ccc2cc(CNCCOCCOCCNCc3ccc4cc(OC)ccc4c3)ccc2c1	103*	-4	nt	nt	nt	nt
c1ccc(C2=NNC(=NCc3ccc4c(c3)OCO4)SC2)cc1	4	13	-7	0	1	2
C[C@H]1CCCCO[C@@H](CN(C)C(=O)Nc2ccccc2)[C@@H](C)CN([C@@H](C)CO)C(=O)c2cc(NC(=O)NC3CCCCC3)ccc2O1	63*	nt	nt	nt	nt	nt
O=C1C2C3C=CC(C3)C2C(=O)N1CNc1ccc(O)cc1 (stereo not drawn)	nt	nt	13	72*	nt	18
CCC(=O)N(C)C[C@@H]1Oc2ncc(C#CC(C)C)cc2C(=O)N([C@H](C)CO)C[C@@H]1C	8	nt	nt	nt	nt	nt
O=C(c1cnn(-c2ccccc2)c1)c1cc(Br)ccc1O	-14	24	-13	-7	nt	-4
COCC#Cc1ccc2c(c1)O[C@@H](CN(C)Cc1ccncc1)[C@H](C)CN([C@@H](C)CO)S2(=O)=O	-2	nt	nt	nt	nt	nt
CCCC(=O)N1CCCC(c2cc(C(=O)Nc3ccccc3)no2)C1 (stereo not drawn)	82*	8	nt	nt	nt	nt
